Screening data (PubChem)
LYPLA2 inh: blocks human lysophospholipase 2, a PME1 counter-screen; O95372; recombinant LYPLA2, FP-Rh probe fluorescence polarization; inhibition, % at 5.9 µM; actives 0.38% (n = 320,000); AID 2177;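 active means inhibition above the screen-wide mean plus 3 SD, limit set per campaign, cut at about 26% in these data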;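 further: 0% = LYPLA2 with DMSO and 100% = wells lacking LYPLA2 enzyme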
ZTA counter: ZTA (EBV) inhibition in EBNA-1 counter-screen; ZTA-DNA binding, fluorescence polarization; inhibition, % at 11 µM; AID 2234; actives 0.15% (n = 320,000); P03206; in the data active means inhibition above about 33%
PAD4 FP inh: inhibitors of human PAD4; Q9UM07; recombinant PAD4, RCA probe fluorescence polarization; inhibition, % at 6.36 µM; actives 0.41% (n = 330,000);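 active means percent inhibition above a cutoff equal to the mean of all tested compounds plus 3 SD, cut at about 15% in these data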;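 further: 0% = PAD4 with RCA probe and DMSO and 100% = probe without PAD4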
Target sequence (Q9UM07 whole entry, looked up): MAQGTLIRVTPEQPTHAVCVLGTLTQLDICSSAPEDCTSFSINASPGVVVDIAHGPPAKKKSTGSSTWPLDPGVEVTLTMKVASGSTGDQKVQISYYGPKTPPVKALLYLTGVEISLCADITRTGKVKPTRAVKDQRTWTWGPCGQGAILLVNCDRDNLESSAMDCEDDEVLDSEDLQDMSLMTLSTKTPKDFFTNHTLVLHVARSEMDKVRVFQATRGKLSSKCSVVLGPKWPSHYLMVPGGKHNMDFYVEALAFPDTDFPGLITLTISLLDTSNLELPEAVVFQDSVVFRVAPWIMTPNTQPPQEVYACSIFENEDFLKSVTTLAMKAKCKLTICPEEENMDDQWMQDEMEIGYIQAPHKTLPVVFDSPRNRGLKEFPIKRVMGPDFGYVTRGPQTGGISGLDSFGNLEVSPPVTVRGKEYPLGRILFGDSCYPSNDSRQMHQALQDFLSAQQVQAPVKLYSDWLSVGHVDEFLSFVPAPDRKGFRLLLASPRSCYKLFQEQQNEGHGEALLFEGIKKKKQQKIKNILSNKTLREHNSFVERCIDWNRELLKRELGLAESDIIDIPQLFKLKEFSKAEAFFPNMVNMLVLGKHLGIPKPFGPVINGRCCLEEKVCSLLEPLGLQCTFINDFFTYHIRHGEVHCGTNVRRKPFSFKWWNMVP
GSTO1 counter: counter-screen for RBBP9 inhibitors: inhibitors of human GSTO1; P78417; recombinant GSTO1, activity-based probe fluorescence polarization; inhibition, % at 5.96 µM; actives 1.1% (n = 300,000);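 active means inhibition above the campaign mean inhibition plus 3 SD, cut at about 35% in these data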;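 further: 0% = GSTO1-1 with DMSO and 100% = wells lacking GSTO1-1 enzyme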
LYPLA1 counter: LYPLA1 (human) inhibition in PME1 counter-screen; O75608; recombinant LYPLA1, FP-Rh probe fluorescence polarization; inhibition, % at 5.9 µM; actives 0.16% (n = 320,000);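 active means inhibition above the mean of all tested compounds plus 3 SD, set per campaign, cut at about 14% in these data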;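 further: inhibitors block serine hydrolase probe labeling of LYPLA1 so polarization falls; 0% = enzyme with DMSO and 100% = wells lacking LYPLA1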
EBNA-1 inhibitor: blocks EBNA-1 binding to DNA. EBNA-1 DNA binding, fluorescence polarization. inhibition, % at 14.8 µM. actives 0.34% (n = 300,000); in the data active means inhibition above about 28%
Zta DNA confirm: EBV ZTA DNA binding inhibition, confirmation; AID 2361; Zta-ZRE DNA binding, fluorescence polarization; actives 30% (n = 320); inhibition, % at 11.1 µM; shares compounds with ZTA counter;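 active means mean inhibition across triplicate runs above the hit threshold derived for the original primary screen, cut at about 33% in these data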;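 further: 0% = Zta with DMSO and 100% = wells lacking Zta protein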
EBNA1 counter: counter-screen for ZTA inhibitors: EBNA-1 DNA binding inhibition. inhibition, % at 14.8 µM. 320 tested, under 10 active. shares compounds with ZTA counter. fluorescence polarization; call rule not given here
Starred values were filed as active, the others as inactive; x = no result given. Hits are enriched below; roughly 1.7% of the tested compounds scored in any of these assays.

SMILES	LYPLA2 inh	ZTA counter	PAD4 FP inh	GSTO1 counter	LYPLA1 counter	EBNA-1 inhibitor	Zta DNA confirm	EBNA1 counter
O=C1/C(=C\c2c(NCCOCCO)nc3ccccn3c2=O)SC(=S)N1Cc1ccco1	-107	42*	-44	-39	-37	2	24	7
Cc1cc(C)c(C)c(S(=O)(=O)N2CCC(C(=O)NCC(c3ccccc3)N(C)C)CC2)c1C (stereo not drawn)	6	-11	-1	-3	-2	-9	x	x
O=c1c(Cl)c(Cl)cnn1Cc1ccccc1Cl	-2	34*	6	19	-4	4	4	-1
NC(=O)c1ccc(NC(=O)CSc2nnc(-c3ccc4c(c3)OCO4)o2)cc1	0	35*	-5	x	-2	x	18	6
CCN1CCN(C(=S)c2ccc(-c3ccccc3)cc2)CC1	2	6	-2	6	-1	-10	x	x
Cc1ccccc1OCc1nnc(SCC(=O)NCc2ccco2)n1C	0	35*	-4	-2	0	13	-8	0
COc1ccc(C(=O)NC(=O)CSc2n[nH]c(N)n2)cc1	x	x	2	x	x	x	x	x
OC(CNCCC1C=Nc2ccccc21)Cn1c2ccc(Cl)cc2c2cc(Cl)ccc21 (stereo not drawn)	-21	52*	0	-7	-24	6	51*	3
C#CCOCCOCCOCCNc1nc(N2CCN(C(=O)CCCCCCCCCCNC(=O)Cn3cc(CCCCCN)nn3)CC2)nc(N2CCN(C(=O)CCCCCCCCCCNC(=O)[C@@H](CCSC)n3cc(CCO)nn3)CC2)n1	-4	80*	0	-7	-6	8	24	0
CSc1nc(-c2ccc(N(C)C)cc2)c(C#N)c(=O)n1C	6	0	-2	-4	2	-5	x	x
Cc1ccc(-n2nc(C)c3c2OC(N)=C(C#N)C3c2ccncc2)cc1 (stereo not drawn)	10	-10	-5	28	-1	1	x	x
COc1ccc(Cl)cc1NC(=O)CSc1nc(Nc2ccccc2)nc(N2CCOCC2)n1	-15	-3	1	-14	-12	8	x	x
Nc1c(C(=O)NCc2ccc(F)cc2)c2nc3ccccc3nc2n1CCCN1CCOCC1	0	66*	-7	-4	-2	7	11	1
CN(CC(=O)NCc1ccccn1)S(=O)(=O)c1ccc2ccccc2c1	-3	15	2	8	8	2	x	x
CCCc1cc(=O)oc2cc(OCC(=O)NCCCn3ccnc3)c(Cl)cc12	2	0	2	3	1	-11	x	x
Cc1cc(C)n2cc(CSc3ncn[nH]3)nc2n1	4	-5	-1	-2	2	12	x	x
COc1ccc(Cn2c(SCc3ccc(C)cc3)nc3cc(OC)c(OC)cc3c2=N)cc1Cl	0	35*	-2	-2	-3	9	12	23
C#CCOCCOCCOCCNc1nc(N2CCN(C(=O)CCCCCCCCCCNC(=O)Cn3cc(CCCCCN)nn3)CC2)nc(N2CCN(C(=O)CCCCCCCCCCNC(=O)[C@@H](CCC(=O)O)n3cc(CCCCCN)nn3)CC2)n1	5	61*	-1	6	1	4	3	-7
O=S(=O)(c1cc(Cl)ccc1Cl)N1CCc2ccccc21	-2	0	-2	7	-3	-1	x	x
CCOC(=O)/C(=C\C=C\N1CCOCC1)C(C)=O	2	-6	-4	-3	-4	8	x	x
